Source: PubChem
A selection: hits, their analogues and other compounds. The true share with any hit is near 12%.
BAZ2B inh – BAZ2B (human) inhibition; Q9UIF8; AlphaScreen BAZ2B-H3K14Ac peptide displacement; Potency, µM (doses to about 114 µM), inactives show top-dose activity change, negative = inhibition, most hits filed as inhibitors; 360,000 compounds, 4.4% hits; AID 504333; further: potency means the concentration at half of the fitted maximal effect; on the % scale 0 is the no-effect control and ±100 the full control effect; nearly all actives have a fitted effect of over 60% in size
Target sequence (Q9UIF8 whole entry, looked up): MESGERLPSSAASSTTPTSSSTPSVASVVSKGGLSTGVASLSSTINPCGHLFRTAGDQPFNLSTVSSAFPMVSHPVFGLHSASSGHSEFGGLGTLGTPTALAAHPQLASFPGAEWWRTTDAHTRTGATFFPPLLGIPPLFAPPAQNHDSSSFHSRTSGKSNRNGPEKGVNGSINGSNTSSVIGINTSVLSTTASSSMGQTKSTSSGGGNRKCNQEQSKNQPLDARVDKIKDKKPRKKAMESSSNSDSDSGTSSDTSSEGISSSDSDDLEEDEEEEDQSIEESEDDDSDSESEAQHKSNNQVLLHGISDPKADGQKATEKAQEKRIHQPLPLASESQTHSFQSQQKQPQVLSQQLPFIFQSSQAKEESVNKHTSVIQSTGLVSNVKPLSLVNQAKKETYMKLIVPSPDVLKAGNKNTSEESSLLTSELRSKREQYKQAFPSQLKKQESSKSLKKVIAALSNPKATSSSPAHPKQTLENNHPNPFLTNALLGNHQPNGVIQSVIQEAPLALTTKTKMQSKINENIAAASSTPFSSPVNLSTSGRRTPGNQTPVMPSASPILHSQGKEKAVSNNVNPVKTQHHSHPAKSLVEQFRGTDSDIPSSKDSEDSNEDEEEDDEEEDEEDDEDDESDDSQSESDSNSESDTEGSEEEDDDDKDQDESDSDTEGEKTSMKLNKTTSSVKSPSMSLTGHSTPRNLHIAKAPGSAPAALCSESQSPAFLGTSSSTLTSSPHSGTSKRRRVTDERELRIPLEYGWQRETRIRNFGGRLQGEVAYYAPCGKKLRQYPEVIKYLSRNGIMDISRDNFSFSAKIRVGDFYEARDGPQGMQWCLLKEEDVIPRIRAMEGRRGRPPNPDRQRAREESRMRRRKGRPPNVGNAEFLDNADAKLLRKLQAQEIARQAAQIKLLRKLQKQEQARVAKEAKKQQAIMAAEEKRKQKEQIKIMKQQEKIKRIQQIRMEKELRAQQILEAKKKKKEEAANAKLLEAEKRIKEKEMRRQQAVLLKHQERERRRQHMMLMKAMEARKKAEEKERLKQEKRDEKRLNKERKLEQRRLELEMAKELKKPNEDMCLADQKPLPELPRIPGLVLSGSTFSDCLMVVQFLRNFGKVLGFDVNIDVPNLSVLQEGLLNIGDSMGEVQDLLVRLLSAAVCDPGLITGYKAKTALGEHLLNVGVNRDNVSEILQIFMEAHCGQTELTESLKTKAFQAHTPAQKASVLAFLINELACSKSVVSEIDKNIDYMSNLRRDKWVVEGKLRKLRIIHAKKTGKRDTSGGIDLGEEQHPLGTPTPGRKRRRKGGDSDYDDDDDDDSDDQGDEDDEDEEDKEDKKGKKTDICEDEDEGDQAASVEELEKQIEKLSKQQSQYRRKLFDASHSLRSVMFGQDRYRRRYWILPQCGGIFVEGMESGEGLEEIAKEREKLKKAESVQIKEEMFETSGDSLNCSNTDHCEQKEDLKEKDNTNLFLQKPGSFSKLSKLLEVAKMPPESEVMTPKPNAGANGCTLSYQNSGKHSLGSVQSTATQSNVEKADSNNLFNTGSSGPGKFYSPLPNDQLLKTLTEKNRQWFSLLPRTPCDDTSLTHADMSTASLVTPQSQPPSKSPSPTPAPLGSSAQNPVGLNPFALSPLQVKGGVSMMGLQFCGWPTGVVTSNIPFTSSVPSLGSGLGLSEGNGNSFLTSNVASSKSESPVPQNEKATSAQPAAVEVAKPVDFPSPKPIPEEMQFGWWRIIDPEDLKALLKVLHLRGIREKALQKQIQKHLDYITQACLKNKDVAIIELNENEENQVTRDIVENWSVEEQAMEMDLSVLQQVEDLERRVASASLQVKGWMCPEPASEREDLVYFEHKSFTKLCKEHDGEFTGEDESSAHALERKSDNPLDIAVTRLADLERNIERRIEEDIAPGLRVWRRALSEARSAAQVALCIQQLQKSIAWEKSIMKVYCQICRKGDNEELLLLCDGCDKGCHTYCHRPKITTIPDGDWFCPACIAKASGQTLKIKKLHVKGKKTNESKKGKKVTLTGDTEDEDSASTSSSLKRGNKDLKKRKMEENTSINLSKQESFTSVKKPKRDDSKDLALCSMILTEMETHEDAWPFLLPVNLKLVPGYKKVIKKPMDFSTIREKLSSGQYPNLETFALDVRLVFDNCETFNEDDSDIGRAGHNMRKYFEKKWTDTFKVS
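Compounds, titrated to a top concentration of 110 uM, were incubated 30 min at room temperature with preformed BAZ2B/acetyl-K14 H3 peptide complex (50 nM each). Proximity signal was measured by AlphaScreen after 20 min with beads.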
G9a inh – blocks human histone lysine methyltransferase G9a. 350,000 compounds, 8.8% hits. Q96KQ7. G9a H3K9 monomethylation, AlphaScreen, 2 h. Potency, µM (highest dose often 102 µM), for inactives: at the top dose activity, negative = inhibition, most hits filed as inhibitors; further: potency means the concentration at half of the fitted maximal effect; on the % scale 0 is the no-effect control and ±100 the full control effect; nearly all actives have a fitted effect of over 75% in size
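Signal arises when biotinylated H3K9 peptide, once monomethylated, bridges streptavidin donor and antibody-captured acceptor beads. Enzyme at 20 nM was preincubated 15 min with test compounds; peptide 500 nM and SAM 20 uM then reacted for 2 h.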
Sfp PPTase inh – inhibitors of Bacillus subtilis Sfp phosphopantetheinyl transferase; Q9F4F7; Biochemical Sfp PPTase activity, qHTS; Potency, µM, without a hit: largest response in the series, negative = inhibition, most hits filed as inhibitors; 310,000 compounds, 3.5% hits; AID 1490;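 further: the enzyme is Sfp with the accession as filed and its product quenches rhodamine fluorescence; potency means the concentration at half of the fitted maximal effect; 0% = enzyme reaction without inhibitor and -100% = no enzyme wells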
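After 15 min at room temperature with compound, 15 nM Sfp received 5 uM rhodamine-CoA plus 12.5 uM BHQ-2-ybbR (50 mM Hepes pH 7.6, 10 mM MgCl2). Rate came from the fluorescence difference over 30 min, ex 525/em 598 nm.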
JMJD2A Tudor – inhibitors of human JMJD2A Tudor domain. AlphaScreen JMJD2A-Tudor / H3K4me3 peptide binding. Potency, µM (series often up to 114 µM), without a hit: at the top dose activity change, negative = inhibition, actives largely listed as inhibitors. 390,000 compounds, 4.4% hits; further: potency means the concentration at half of the fitted maximal effect; on the % scale 0 is the no-effect control and ±100 the full control effect; nearly all actives have a fitted effect of over 50% in size
HP1b chromo inh – blocks HP1-beta chromodomain binding to methylated histone tails; P83916; AlphaScreen HP1-beta / biotin-H3K9me3 peptide binding; Potency, µM (series often up to 114 µM), for the others: at the top dose activity change, negative = inhibition, hits mostly inhibitors; 390,000 compounds, 0.56% hits; AID 540317; further: potency means the concentration at half of the fitted maximal effect; nearly all actives have a fitted effect of over 70% in size
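AlphaScreen: HP1-beta (50 nM) preformed 30 min with biotin-H3(1-18)K9me3 peptide (50 nM) in PBS pH 7.4, 0.01% Tween-20. Compound added for 30 min at RT, then streptavidin donor/nickel chelate acceptor beads (10 ug/mL) for 30 min.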
Sfp PPTase conf – confirmation of Bacillus subtilis Sfp PPTase inhibitors; shares compounds with Sfp PPTase inh; Sfp PPTase enzymatic assay, qHTS titration; Potency, µM (highest dose often 114 µM), inactives show at the highest dose activity change, negative = inhibition, actives largely listed as inhibitors; 380 compounds, 79% hits;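 further: potency means the concentration at half of the fitted maximal effect; plate controls were uninhibited Sfp reaction for no effect and no enzyme control for full effect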
Sfp gel assay – Blocks Sfp PPTase activity, gel read-out. shares compounds with Sfp PPTase inh. purified Sfp, gel-based phosphopantetheinylation read-out. 210 compounds, 20% hits. Potency, µM, hits mostly inhibitors. AID 2707;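 active means potency below 100 µM; inconclusive means dose-dependent response but potency above 100 µM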;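 further: band intensities scaled against SCH202676 control wells before curve fitting; potency is an IC50 for inhibitors of Sfp transfer activity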
An asterisk follows results filed as active; ! = not confirmed by another sample; [ ] = remark or other dose. Unless noted, the call rests on the fitted dose curve; in most records, active means well fitted curve in the direction sought with a large enough effect; inconclusive means small, poorly fitted or top-dose-only effect, or another doubt; inactive means no such curve, though single readings can be large; an effect the other way counts as inactive or inconclusive.

Screening COC(=O)c1sc2ccccc2c1N returned BAZ2B inh 13%, G9a inh inconclusive, Sfp PPTase inh 14µM*, JMJD2A Tudor -28%, HP1b chromo inh -1% and Sfp PPTase conf 47µM*.
For CC(Cc1ccc(O)c(O)c1)(NN)C(=O)O (stereo unspecified) the results were Sfp PPTase inh 50µM*, Sfp PPTase conf 47µM* and Sfp gel assay inactive.
`Clc1ccccc1-c1nnc(-c2ccccc2Cl)o1` gave BAZ2B inh 115%, G9a inh 89%[59 µM], Sfp PPTase inh 1%, JMJD2A Tudor 69% and HP1b chromo inh 90%.
For CC(C)(C)NC(=O)NC(=O)Cn1cc(C(F)(F)F)ccc1=O the results were BAZ2B inh 6%, G9a inh 22%[59 µM], Sfp PPTase inh -13%, JMJD2A Tudor -3% and HP1b chromo inh 55%.
CC(=O)c1ccc(N2CCN(CC(=O)Nc3ccc4c(c3)OCCO4)CC2)cc1 was read as BAZ2B inh -37%, G9a inh 22%, Sfp PPTase inh 9%, JMJD2A Tudor -17% and HP1b chromo inh 5%.
Screening Cc1ccc(OCCOCCNC(C)C)c(Br)c1 returned BAZ2B inh 56µM*, Sfp PPTase inh -22%, JMJD2A Tudor 10µM* and HP1b chromo inh inconclusive.
Screening C=CCn1c(O)c(N=NC(=O)CNC(=O)/C=C/c2ccc(OC)cc2)c2ccccc21 returned BAZ2B inh -35%, Sfp PPTase inh 14%, JMJD2A Tudor -21% and HP1b chromo inh 12%.
For Cc1ccnc2nc(C(=O)Nc3nccs3)nn12 the results were BAZ2B inh inconclusive, G9a inh inconclusive, Sfp PPTase inh -12%, JMJD2A Tudor 10µM* and HP1b chromo inh 28%.
For COc1ccccc1/C=C/C(=O)NNC(=O)c1cc(C)oc1C the results were BAZ2B inh -7%, G9a inh -32%, JMJD2A Tudor -17% and HP1b chromo inh 22%.
Screening COc1ccc(NCc2nnc(SCC(=O)Nc3ccccc3)n2C)cc1 returned BAZ2B inh -3%, G9a inh -6%, Sfp PPTase inh 3%, JMJD2A Tudor -16% and HP1b chromo inh 16%.
`O=C(Cc1ccccc1Nc1c(Cl)cccc1Cl)OCO/N=[N+](\[O-])N1CCCC1` gave Sfp PPTase inh 22µM*, JMJD2A Tudor inconclusive, HP1b chromo inh -8%, Sfp PPTase conf 26µM* and Sfp gel assay inconclusive.
For COCc1c(C(=O)OCC(=O)c2ccc[nH]2)oc2ccccc12 the results were JMJD2A Tudor -25% and HP1b chromo inh 10%.
COc1ccc2c(c1)C(c1ccc(N3CCOCC3)cc1)=NNC(c1cccnc1)=N2 was read as BAZ2B inh inconclusive, G9a inh -5%[59 µM], Sfp PPTase inh 1%, JMJD2A Tudor -36% and HP1b chromo inh -15%.
Screening Cc1ccc(-c2cc(C(=O)NCc3ccco3)c3ccccc3n2)s1 returned BAZ2B inh inconclusive, G9a inh 50µM*, Sfp PPTase inh 2.8µM*, JMJD2A Tudor -32%, HP1b chromo inh 23%, Sfp PPTase conf 47µM* and Sfp gel assay inconclusive.
Screening OCc1ccc(-c2nn(Cc3ccccc3)c3ccccc23)o1 returned BAZ2B inh 40µM*, G9a inh 21µM*, Sfp PPTase inh 4.5µM*, JMJD2A Tudor -19%, HP1b chromo inh 12% and Sfp PPTase conf 15µM*.
Screening CC1=C(C(=O)Nc2ccccc2)C(c2ccc[nH]2)n2ncnc2N1 (stereo unspecified) returned BAZ2B inh 8.9µM*, G9a inh inconclusive, JMJD2A Tudor 22µM* and HP1b chromo inh -28%[57 µM].
Screening COc1ccc(-n2c(SCC(=O)NCc3ccc(Cl)cc3)nc3ccsc3c2=O)cc1 returned BAZ2B inh -10%, G9a inh -29%[59 µM], JMJD2A Tudor -8% and HP1b chromo inh 29%.
Cc1ccc(C(=O)/C=C/c2cc(Br)cc(Br)c2O)o1 was read as BAZ2B inh inconclusive, G9a inh 35µM*, Sfp PPTase inh inconclusive, JMJD2A Tudor inconclusive and HP1b chromo inh -19%.
Screening COc1ccc2nc(S(=O)Cc3ncc(C)c(OC)c3C)[nH]c2c1 (stereo unspecified) returned BAZ2B inh 32µM*, G9a inh 1.4µM*, Sfp PPTase inh 20µM*!, JMJD2A Tudor 28µM*, HP1b chromo inh 14µM* and Sfp PPTase conf 37µM*.
`Cc1ccc(NC(=S)NC(=O)c2sc3ccccc3c2Cl)c(C(=O)O)c1` gave BAZ2B inh 50µM*, G9a inh 45µM*, Sfp PPTase inh 16µM* and Sfp PPTase conf 53µM*.
For CCc1c(C)nc2cc(-c3cc(OC)cc(OC)c3)nn2c1N1CCCC1 the results were BAZ2B inh 12%, G9a inh 35%[59 µM], Sfp PPTase inh 16µM*, JMJD2A Tudor 7%, HP1b chromo inh 62% and Sfp PPTase conf 47µM*.
`CNc1ccccc1C(C)(C)c1cc(-c2ccco2)n[nH]1` gave BAZ2B inh -77%, G9a inh 35µM*, Sfp PPTase inh 56µM*, JMJD2A Tudor inconclusive, HP1b chromo inh inconclusive, Sfp PPTase conf 24µM* and Sfp gel assay inactive.
Cc1ccccc1NC(=O)CSc1nc(-c2ccccc2C)nc2cc(=O)[nH]n12 was read as BAZ2B inh -18%, G9a inh 23%[59 µM], JMJD2A Tudor -16% and HP1b chromo inh 17%.
Screening CN(C)C=Nc1ccccc1C1C=NNC1=O (stereo unspecified) returned BAZ2B inh -35%, G9a inh 40µM*, Sfp PPTase inh 18µM* and Sfp PPTase conf 9%.
Screening COc1ccc(Cl)cc1NC(=O)CN(C)C(=O)CSc1ccc2c(c1)OCCO2 returned BAZ2B inh 5%, G9a inh 24%[12.7 µM], JMJD2A Tudor -22% and HP1b chromo inh 28%.
